The structures appear in SMILES notation.

Assay [1] deals with Insulin receptor (Homo sapiens) (UniProt P06213). The following applies: at 10 µM.
Assay [2] has the same target. Conditions: at 1 µM.
Assay [3] shares this target. Conditions: at 10 µM. The source holds these as a separate data set.
Assay [4] addresses Interleukin-1 receptor-associated kinase 1 (Homo sapiens) (UniProt P51617). Conditions: at 1 µM.
Assay [5] has the same target. The following applies: at 10 µM.
Assay [6] concerns the target T1, Interleukin-1 receptor-associated kinase 4 (Homo sapiens) (UniProt Q9NWZ3).
T1 sequence (whole entry): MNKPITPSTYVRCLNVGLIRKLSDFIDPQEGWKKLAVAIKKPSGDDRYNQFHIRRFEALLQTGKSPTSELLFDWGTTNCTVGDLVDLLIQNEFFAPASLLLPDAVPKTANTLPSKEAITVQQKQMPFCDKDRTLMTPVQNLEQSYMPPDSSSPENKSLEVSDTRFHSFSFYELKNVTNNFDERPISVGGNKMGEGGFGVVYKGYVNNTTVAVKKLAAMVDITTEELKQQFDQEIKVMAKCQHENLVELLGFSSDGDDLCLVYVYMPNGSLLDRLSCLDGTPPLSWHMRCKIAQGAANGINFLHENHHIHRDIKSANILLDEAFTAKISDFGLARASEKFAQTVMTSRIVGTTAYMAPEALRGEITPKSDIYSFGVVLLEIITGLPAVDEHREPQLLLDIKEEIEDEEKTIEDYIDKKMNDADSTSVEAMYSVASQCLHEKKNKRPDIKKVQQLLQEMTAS
The following applies: at 1 µM.

Assay [7] addresses T1, Interleukin-1 receptor-associated kinase 4 (Homo sapiens). Conditions: at 10 µM.
For assay [8], the target named is Insulin receptor-related protein (Homo sapiens) (UniProt P14616). The following applies: at 1 µM.
Chain of Insulin receptor-related protein (Homo sapiens) (P14616 27-742 limits assumed): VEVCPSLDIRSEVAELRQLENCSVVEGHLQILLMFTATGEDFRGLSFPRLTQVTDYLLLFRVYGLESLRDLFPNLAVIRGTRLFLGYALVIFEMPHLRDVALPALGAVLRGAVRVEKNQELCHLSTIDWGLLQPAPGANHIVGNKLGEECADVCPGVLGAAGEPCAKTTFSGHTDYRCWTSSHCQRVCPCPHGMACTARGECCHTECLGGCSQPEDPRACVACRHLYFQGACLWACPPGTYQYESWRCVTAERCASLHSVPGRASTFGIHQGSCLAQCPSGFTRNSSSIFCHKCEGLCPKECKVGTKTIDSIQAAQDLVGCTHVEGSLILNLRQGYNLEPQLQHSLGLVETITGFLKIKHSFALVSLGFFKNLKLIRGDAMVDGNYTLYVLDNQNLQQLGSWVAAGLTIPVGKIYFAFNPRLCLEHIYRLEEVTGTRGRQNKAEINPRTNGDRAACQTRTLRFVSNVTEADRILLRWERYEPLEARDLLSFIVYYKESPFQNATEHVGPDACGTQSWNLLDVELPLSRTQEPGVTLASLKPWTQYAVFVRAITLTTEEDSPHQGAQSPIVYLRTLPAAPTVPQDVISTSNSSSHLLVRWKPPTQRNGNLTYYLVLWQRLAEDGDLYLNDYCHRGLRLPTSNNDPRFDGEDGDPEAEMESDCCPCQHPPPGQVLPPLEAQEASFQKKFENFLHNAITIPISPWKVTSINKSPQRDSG
Chain of Insulin receptor-related protein (Homo sapiens) (P14616 747-1297 limits assumed): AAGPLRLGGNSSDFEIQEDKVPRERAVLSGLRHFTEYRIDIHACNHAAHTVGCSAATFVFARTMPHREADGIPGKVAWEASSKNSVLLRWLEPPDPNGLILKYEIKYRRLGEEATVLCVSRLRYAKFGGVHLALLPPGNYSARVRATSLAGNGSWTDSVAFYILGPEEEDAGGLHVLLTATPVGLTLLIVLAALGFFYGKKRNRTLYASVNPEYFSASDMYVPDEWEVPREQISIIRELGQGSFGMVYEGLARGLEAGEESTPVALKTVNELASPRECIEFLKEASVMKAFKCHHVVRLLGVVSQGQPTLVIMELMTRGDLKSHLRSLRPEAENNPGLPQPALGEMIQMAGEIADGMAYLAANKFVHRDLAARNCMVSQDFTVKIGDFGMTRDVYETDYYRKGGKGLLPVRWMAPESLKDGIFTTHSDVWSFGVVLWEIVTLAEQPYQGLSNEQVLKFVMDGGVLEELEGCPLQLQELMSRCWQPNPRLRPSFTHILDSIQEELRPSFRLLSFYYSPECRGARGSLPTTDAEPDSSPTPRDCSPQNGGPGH
Assay [9] shares this target. The following applies: at 10 µM.
Assay [10] concerns the target T2, Tyrosine-protein kinase ITK/TSK (Homo sapiens) (UniProt Q08881).
T2 sequence (whole entry): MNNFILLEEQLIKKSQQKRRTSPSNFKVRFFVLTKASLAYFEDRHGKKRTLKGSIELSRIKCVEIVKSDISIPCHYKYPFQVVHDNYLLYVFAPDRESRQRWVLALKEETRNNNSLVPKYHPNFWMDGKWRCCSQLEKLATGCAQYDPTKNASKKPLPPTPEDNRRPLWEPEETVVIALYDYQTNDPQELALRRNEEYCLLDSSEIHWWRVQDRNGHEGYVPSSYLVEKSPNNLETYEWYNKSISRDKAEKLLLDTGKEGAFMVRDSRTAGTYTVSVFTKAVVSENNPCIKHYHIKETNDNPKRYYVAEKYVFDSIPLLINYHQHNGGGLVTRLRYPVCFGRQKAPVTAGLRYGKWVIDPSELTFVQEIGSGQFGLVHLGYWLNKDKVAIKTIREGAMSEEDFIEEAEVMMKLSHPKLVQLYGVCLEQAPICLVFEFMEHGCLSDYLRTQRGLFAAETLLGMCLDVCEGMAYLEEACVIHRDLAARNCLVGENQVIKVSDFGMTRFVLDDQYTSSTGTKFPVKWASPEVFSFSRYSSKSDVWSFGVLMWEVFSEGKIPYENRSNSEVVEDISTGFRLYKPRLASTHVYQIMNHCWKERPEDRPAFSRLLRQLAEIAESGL
Conditions: at 1 µM.

Assay [11] deals with T2, Tyrosine-protein kinase ITK/TSK (Homo sapiens). The following applies: at 10 µM.
For assay [12], the target named is Tyrosine-protein kinase JAK2 (Homo sapiens) (UniProt O60674). Conditions: at 1 µM.
Chain of Tyrosine-protein kinase JAK2 (Homo sapiens) (O60674 whole entry): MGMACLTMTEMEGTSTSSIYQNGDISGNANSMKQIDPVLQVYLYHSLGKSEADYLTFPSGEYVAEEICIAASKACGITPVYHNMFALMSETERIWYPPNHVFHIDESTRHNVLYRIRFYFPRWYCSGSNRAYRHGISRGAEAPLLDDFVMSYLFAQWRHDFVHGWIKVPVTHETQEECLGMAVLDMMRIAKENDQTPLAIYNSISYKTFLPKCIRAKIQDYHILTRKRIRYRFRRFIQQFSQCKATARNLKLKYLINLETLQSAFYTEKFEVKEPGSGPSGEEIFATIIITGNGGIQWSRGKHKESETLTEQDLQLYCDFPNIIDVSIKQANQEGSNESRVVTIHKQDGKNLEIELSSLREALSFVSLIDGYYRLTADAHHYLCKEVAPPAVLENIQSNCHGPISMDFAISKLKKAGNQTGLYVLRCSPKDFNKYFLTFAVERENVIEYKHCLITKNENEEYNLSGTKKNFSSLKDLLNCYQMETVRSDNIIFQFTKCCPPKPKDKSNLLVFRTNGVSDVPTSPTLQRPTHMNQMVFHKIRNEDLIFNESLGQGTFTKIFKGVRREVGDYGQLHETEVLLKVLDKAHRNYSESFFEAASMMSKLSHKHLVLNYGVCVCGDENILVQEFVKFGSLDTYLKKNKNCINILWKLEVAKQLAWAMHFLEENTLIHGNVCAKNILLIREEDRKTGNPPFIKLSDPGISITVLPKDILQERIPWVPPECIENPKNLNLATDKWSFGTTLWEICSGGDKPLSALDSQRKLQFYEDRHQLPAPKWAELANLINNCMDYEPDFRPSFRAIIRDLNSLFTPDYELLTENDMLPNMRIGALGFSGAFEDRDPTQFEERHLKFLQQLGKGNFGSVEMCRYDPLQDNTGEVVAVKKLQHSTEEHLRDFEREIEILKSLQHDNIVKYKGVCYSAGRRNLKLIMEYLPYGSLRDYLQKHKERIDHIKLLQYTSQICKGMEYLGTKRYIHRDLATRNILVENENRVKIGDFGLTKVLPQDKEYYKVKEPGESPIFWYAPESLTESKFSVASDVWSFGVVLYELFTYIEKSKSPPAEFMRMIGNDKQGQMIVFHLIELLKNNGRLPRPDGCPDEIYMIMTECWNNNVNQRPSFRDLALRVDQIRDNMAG
For assay [13] the target is unchanged. The following applies: at 10 µM.
The target in assay [14] is T3, Tyrosine-protein kinase JAK3 (Homo sapiens) (UniProt P52333).
T3 sequence (whole entry): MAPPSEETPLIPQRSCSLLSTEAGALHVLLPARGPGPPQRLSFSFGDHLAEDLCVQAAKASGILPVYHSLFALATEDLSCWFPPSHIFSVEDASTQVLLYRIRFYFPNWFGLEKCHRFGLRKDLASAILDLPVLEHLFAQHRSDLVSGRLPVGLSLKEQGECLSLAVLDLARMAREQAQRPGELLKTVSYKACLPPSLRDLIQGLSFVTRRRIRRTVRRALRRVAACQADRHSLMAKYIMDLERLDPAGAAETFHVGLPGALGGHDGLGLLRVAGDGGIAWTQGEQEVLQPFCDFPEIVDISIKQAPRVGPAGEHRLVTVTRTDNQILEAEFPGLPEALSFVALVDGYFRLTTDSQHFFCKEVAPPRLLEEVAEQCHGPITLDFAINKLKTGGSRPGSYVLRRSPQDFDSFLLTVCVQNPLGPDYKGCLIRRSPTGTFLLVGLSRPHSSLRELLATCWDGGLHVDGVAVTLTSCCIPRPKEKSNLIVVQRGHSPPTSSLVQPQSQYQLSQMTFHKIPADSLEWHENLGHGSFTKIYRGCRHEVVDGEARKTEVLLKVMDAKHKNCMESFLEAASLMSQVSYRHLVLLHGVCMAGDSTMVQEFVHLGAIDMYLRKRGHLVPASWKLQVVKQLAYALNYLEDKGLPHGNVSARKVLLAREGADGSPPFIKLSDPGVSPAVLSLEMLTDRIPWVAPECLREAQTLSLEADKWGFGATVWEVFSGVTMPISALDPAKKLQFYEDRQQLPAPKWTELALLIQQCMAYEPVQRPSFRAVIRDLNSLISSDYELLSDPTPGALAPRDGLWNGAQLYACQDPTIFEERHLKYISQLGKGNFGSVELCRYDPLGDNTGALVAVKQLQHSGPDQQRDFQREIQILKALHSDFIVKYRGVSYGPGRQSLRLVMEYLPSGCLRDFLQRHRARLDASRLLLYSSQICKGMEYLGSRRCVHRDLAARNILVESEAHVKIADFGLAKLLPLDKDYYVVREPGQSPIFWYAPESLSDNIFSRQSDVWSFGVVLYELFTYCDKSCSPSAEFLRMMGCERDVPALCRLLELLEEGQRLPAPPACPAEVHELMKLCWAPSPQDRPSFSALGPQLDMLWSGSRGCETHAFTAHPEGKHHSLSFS
Conditions: at 1 µM.

Assay [15] addresses T3, Tyrosine-protein kinase JAK3 (Homo sapiens). Conditions: at 10 µM.
Assay [16] has as its target Mitogen-activated protein kinase 8 (Homo sapiens) (UniProt P45983). Conditions: at 1 µM.
For assay [17] the target is unchanged. Conditions: at 10 µM.
Assay [18] deals with Mitogen-activated protein kinase 9 (Homo sapiens) (UniProt P45984). Conditions: at 1 µM.
Chain of Mitogen-activated protein kinase 9 (Homo sapiens) (P45984 whole entry, looked up): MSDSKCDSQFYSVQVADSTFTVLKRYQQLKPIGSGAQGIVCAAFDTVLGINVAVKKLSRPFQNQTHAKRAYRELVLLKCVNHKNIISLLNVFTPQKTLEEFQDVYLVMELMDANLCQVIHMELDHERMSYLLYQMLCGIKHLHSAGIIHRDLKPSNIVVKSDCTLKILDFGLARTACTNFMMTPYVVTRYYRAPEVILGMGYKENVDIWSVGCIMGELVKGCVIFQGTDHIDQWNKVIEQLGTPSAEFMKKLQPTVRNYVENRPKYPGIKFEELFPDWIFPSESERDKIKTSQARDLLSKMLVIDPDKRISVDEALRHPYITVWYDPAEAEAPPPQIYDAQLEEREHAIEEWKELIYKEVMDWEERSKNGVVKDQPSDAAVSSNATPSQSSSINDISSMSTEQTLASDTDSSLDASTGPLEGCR
Assay [19] has the same target. The following applies: at 10 µM.
Assay [20] concerns the target Mitogen-activated protein kinase 10 (Homo sapiens) (UniProt P53779). Conditions: at 1 µM.

Chain of Mitogen-activated protein kinase 8 (Homo sapiens) (P45983 whole entry): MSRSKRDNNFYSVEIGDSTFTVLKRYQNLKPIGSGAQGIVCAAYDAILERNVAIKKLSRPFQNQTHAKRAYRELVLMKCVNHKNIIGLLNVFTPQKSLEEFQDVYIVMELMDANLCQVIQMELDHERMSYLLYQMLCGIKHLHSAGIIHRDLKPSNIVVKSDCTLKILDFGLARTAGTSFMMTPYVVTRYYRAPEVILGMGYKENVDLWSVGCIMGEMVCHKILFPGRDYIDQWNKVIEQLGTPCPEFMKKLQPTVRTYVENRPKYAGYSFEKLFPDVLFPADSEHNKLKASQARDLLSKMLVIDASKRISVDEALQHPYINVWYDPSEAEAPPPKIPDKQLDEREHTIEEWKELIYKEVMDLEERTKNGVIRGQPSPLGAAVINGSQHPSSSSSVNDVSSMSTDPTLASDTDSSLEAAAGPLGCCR
Chain of Interleukin-1 receptor-associated kinase 1 (Homo sapiens) (P51617 whole entry, looked up): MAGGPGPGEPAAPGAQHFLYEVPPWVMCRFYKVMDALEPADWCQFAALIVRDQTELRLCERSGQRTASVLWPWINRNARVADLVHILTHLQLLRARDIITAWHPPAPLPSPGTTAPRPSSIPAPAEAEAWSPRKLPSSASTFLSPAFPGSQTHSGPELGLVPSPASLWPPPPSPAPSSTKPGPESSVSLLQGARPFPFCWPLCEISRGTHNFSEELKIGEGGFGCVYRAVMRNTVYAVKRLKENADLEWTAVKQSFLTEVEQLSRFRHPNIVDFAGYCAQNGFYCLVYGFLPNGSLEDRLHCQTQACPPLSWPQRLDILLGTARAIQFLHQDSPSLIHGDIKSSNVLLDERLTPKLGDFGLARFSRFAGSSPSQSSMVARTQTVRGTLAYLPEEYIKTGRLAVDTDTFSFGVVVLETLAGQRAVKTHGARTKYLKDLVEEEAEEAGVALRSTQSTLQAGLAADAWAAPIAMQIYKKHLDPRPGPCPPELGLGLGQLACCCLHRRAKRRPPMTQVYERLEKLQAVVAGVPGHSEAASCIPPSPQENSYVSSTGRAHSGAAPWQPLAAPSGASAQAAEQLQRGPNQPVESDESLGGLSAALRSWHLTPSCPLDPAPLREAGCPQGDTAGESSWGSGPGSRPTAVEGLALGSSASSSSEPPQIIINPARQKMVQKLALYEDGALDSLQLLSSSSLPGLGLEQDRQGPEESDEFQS
Chain of Mitogen-activated protein kinase 10 (Homo sapiens) (P53779 whole entry): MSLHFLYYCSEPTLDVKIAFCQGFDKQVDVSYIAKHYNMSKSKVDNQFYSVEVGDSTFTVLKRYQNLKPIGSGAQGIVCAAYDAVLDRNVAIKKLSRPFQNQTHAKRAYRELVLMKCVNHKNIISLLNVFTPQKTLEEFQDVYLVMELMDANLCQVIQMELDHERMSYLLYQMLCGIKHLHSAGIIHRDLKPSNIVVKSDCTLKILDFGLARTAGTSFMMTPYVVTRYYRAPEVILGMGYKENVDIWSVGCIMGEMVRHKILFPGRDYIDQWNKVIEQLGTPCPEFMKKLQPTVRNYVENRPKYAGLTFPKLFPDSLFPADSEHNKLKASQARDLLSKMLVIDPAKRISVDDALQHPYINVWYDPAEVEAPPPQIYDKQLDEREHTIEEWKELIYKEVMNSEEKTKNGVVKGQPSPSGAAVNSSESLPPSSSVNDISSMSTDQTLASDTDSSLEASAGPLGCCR

On to `CC(C)n1cnc2c(NCc3ccccc3)nc(NCCCO)nc21`, for which the residual activity in assay [1] was found to be 70%; in assay [2], 99%; in [3] it was 75%; in assay [4] it was 105%; in assay [5], 106%; in [6], 93%. The residual activity stood at 76% in [7]; 106% in [8]; 84% in assay [9]; 105% in assay [10]; 96% in [11]; 101% in [12]. Further, the residual activity in assay [13] is 103%; in assay [14], 111%; in [15], 108%; in assay [16] it was 104%; in assay [17], 95%; in [18], 98%. Also, the figures for the residual activity in [19] and in [20] were 99% and 57%, respectively.

Take `Nc1nc(Nc2ccc(S(N)(=O)=O)cc2)nn1C(=S)Nc1c(F)cccc1F`: the residual activity in [4] was 8%; in assay [5] it was 16%; in [6], 8%; in assay [7] it was 0%; in assay [10], 44%; in assay [11], 3%. Further, the residual activity in assay [12] came to 2%; in assay [13], 0%; in [14] it was 0%; in assay [15], 2%; in assay [16], 88%; in assay [17] it was 84%. The figures for the residual activity in [18], in assay [19] and in assay [20] were 71%, 19% and 35%, respectively.

In the case of `COc1cc2ncnc(Nc3ccc(NC(=O)c4ccccc4)cc3)c2cc1OC`, the residual activity in assay [1] was 92%; in assay [2] it was 105%; in assay [4] it was 100%; in assay [5], 99%; in assay [7], 97%; in assay [9] it was 79%. Also, the residual activity in [11] stood at 99%; in [14], 102%; in [18], 109%; in [19], 108%.

As for `N#CC(C#N)=C(N)/C(C#N)=C/c1ccc(O)cc1`, the residual activity turned out to be 83% in [1]; 98% in [2]; 93% in assay [3]; 84% in assay [5]; 142% in [8]; 76% in [9]. In addition, the residual activity amounted to 83% in assay [17] and 96% in assay [20].

Take `Ic1cccc(CSc2nnc(-c3ccncc3)o2)c1`: the residual activity in assay [1] was 82%; in assay [2], 95%; in [3] it was 92%; in assay [4] it was 91%; in [5] it was 94%; in [6] it was 55%. Also, the residual activity in assay [7] is 41%; in assay [8], 112%; in [9], 101%; in assay [10], 93%; in assay [11], 95%; in assay [12], 86%. The residual activity in assay [13] turned out to be 104%; in assay [14], 102%; in assay [15] it was 89%; in assay [16], 93%; in assay [17], 84%; in assay [18], 90%. Also, the residual activity in assay [19] was found to be 96%; in [20], 73%.

As to `COc1cc2ncc(-c3ccccc3)nc2cc1OC`, the residual activity is 137% in assay [8]; 80% in [9]; 92% in [14]; 58% in assay [15]; 99% in [20].

On to `Oc1ccc(Nc2nc(-c3ccc(Cl)cc3)cs2)cc1`, for which the residual activity is 133% in assay [1]; 108% in [2]; 103% in [3]; 100% in assay [4]; 111% in assay [5]; 108% in [6]. Besides, the residual activity was 97% in assay [7]; 115% in assay [8]; 85% in [9]; 104% in assay [10]; 95% in assay [11]; 106% in assay [12]. Further, the residual activity in assay [13] is 97%; in assay [14] it was 95%; in assay [15] it was 122%; in assay [16] it was 106%; in assay [17], 101%; in assay [18], 101%. For the same molecule, the residual activity amounted to 113% in assay [19] and 108% in assay [20].

Regarding `O=C(O)c1ccc2c3c1cccc3c(=O)n1c3ccccc3nc21`, the residual activity was determined as 110% in assay [1]; 104% in assay [2]; 85% in assay [3]; 35% in assay [4]; 3% in assay [5]; 105% in assay [6]. Besides, the residual activity in [7] stood at 89%; in [8], 125%; in assay [9], 98%; in [10] it was 107%; in assay [11], 94%; in assay [12], 100%. In addition, the residual activity in assay [13] was 40%; in assay [14] it was 46%; in [15] it was 9%; in assay [16] it was 105%; in assay [17], 79%; in assay [18] it was 83%. For the same molecule, the residual activity amounted to 55% in [19] and 78% in assay [20].

For the molecule `Nc1n[nH]c2nnc(-c3c(-c4ccccc4)nn4ccccc34)cc12`, the residual activity in assay [1] came out at 25%; in [2] it was 89%; in assay [3] it was 44%; in [4], 95%; in assay [5], 104%; in [6], 66%. The residual activity in assay [7] amounted to 64%; in assay [8], 88%; in assay [9] it was 23%; in assay [10], 96%; in assay [11] it was 88%; in [12], 95%. Besides, the residual activity in assay [13] amounted to 99%; in assay [14], 103%; in assay [15], 92%; in assay [16], 99%; in assay [17], 71%; in assay [18], 55%. The residual activity in assay [19] was 9%; in [20] it was 19%.

The record behind these values is ChEMBL document CHEMBL2218924, “A broad activity screen in support of a chemogenomic map for kinase signalling research and drug discovery” (Biochem J, 2013).
